Screening data from PubChem BioAssay.
Rows were chosen to be rich in hits. Some 2.2% of all compounds tested hit in one or more screens of this group.
CHT PAM: CHT positive allosteric modulators, primary screen, cell-based, membrane potential dye, choline EC20. High affinity choline transporter 1 (Homo sapiens), Q9GZV3. 0.49% of 310,000 active. B-score at 10 µM. CHT-expressing cells; active compounds read high; LV-AA mutant CHT in HEK293 cells;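 active = initial fluorescence not abnormally high and integrated response B-score, plate-corrected, over 3 SD above library mean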
VLA-4 inh: inhibition in human VLA-4 binding assay, primary screen, VLA-4 allosteric modulator project, MLPCN library, flow cytometry, VLA-4 expressing cells; Integrin alpha-4 (Homo sapiens), P13612; ligand binding flow cytometry; inhibition, % (about 7 µM as worked out from the volumes in the protocol); 0.2% of 330,000 active; in the data active = inhibition above about 50%
CHT block: inhibitors of human choline transporter CHT | High affinity choline transporter 1 (Homo sapiens), Q9GZV3 | CHT-expressing cells, membrane potential dye, choline response; active compounds read low | B-score at 10 µM | 0.86% of 310,000 active;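 active = B-score over 3 SD under the library average, and starting fluorescence ratio not unusually high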;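 note: choline stimulus applied at its EC90 after an EC20 pre-addition; B-score computed on integrated fluorescence ratio after choline addition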
AI-2 QS modul: Vibrio harveyi AI-2 quorum sensing modulators, primary screen, JMH597 strain, luminescence/OD600 ratio; Vibrio harveyi JMH597 AI-2 luminescence/OD600 ratio, 9 h; active compounds read low; strain lacks LuxN and CqsS sensors; 0 = neutral-control median; activity change, % at 7.5 µM; 0.4% of 300,000 active; in the data active = activity change below about -75%, passing the limit was not always enough;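 note: luminescence divided by OD600 gain over 9 h not by final OD600 alone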
Platelet DG rel: inhibitors of platelet dense granule secretion, primary screen, cell-based, MLPCN, human platelets; 0.22% of 300,000 active; AID 1663, 2009; human platelet-rich plasma, SFLLRN dense granule ATP release, luminescence; inhibition, %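 (compounds screened at 7.5 µM in platelet-rich plasma)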;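 active = mean replicate score, as percent of positive control, at or above 50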
HIF activator: HIF pathway transcriptional activators, primary screen, cell-based, U2OS HRE-luciferase, luminescence. U2OS HRE-luciferase reporter; normalized: DMSO 0%, desferrioxamine 100%. activation, % at 7.5 µM (by protocol). 0.32% of 300,000 active;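 active = mean activation of at least 10% of the iron chelator positive control signal, with at least half of replicates also reaching 10%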
CHT inh conf: CHT inhibitors, confirmation, cell-based, membrane potential dye, duplicate | CHT-expressing cells, choline membrane potential dye; LV-to-AA substituted CHT, HEK293 cells | AID 493221, 2011 | 70% of 2,400 active | shares compounds with CHT block | CHT activity remaining % of control (active compounds read low), % at 10 µM;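 active = choline transporter activity left, mean of duplicates at 10 µM, below buffer-only control mean minus 3 SD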;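 note: depolarization triggered by choline at its EC90 following an EC20 pre-addition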
HEK293 MPD ctr: membrane potential effects in parental HEK293, counter-screen for CHT inhibitor project, cell-based, membrane potential dye; 4% of 2,400 active; shares compounds with CHT block; membrane potential ratio readout (active if shifted either direction beyond buffer ±3SD; no single direction) at 10 µM; choline response; active = decrease or increase beyond buffer ±3SD;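 note: parental cells lack the transporter so any hit is non-specific; ratio is peak minus trough fluorescence over baseline after EC90 choline challenge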
Numbers stand for hits; – = inactive; ? = inconclusive; · = not tested or not shown.

SMILES	CHT PAM	VLA-4 inh	CHT block	AI-2 QS modul	Platelet DG rel	HIF activator	CHT inh conf	HEK293 MPD ctr
c1ccc(-c2cncnc2)cc1	·	–	·	·	·	·	·	·
COc1ccc2c(c1)[nH]c1c(=O)n(CCCN3CCOCC3)cnc12	–	–	–	–	–	–	·	·
O=C(CSc1nc2nn(-c3ccccc3)c(=O)c-2c2n1CCCCC2)Nc1cccc(F)c1	·	–	·	·	·	·	·	·
COC(=O)CSc1[nH]c2ccc(F)cc2c1[N+](=O)[O-]	–	–	-7.21	–	–	–	15.0%	–
Cn1c(N)c(C(=O)CSc2nnc(C3CC3)n2-c2ccccc2)c(=O)n(C)c1=O	·	–	·	·	·	·	·	·
COc1ccc(S(=O)(=O)Cc2ccc(C(=O)N3CCN(c4cccc(C)c4)C(C)C3)o2)cc1 (stereo not drawn)	–	–	-5.4	–	–	·	–	–
Cc1ccc(C(C)C)c(OCCOCCN2CCNCC2)c1	–	–	-6.9	–	–	–	22%	–
Cc1ccc(NC(=O)Cn2c(=S)[nH]c3ccccc32)cc1	–	–	–	–	–	–	·	·
O=C(COc1ccccc1/C=C1\SC(=O)NC1=O)Nc1ccccc1	–	–	-5.7	–	–	–	51%	–
CC(=O)Nc1ccc(S(=O)(=O)Nc2nc3ccccc3nc2Nc2ccc(N)cc2)cc1	–	–	-5.05	–	–	–	66.9%	–
COc1ccc2cc(C(=O)NCc3ccco3)c(=O)oc2c1	–	–	–	–	–	–	·	·
CCn1c(SCC(=O)N=Nc2c(O)[nH]c3ccccc23)nc2ccccc21	–	–	-7	–	–	–	54%	–
COc1cc(/C=C2\SC(=S)N(CCC(=O)N3CCCCC3)C2=O)cc(OC)c1OC	–	–	–	–	–	–	·	·
O=c1c2ccccc2nc(SCc2ccncc2)n1CC1CCCO1 (stereo not drawn)	–	–	-4.96	·	–	–	38.1%	–
O=C(NC1CCCC1)c1ccc([N+](=O)[O-])s1	–	–	–	?	–	–	·	·
COc1ccc(Cl)cc1NC(=O)CN(C)CC(=O)NC(C)c1ccccc1 (stereo not drawn)	–	–	–	–	–	–	·	·
CC(C)Nc1ccc(C(CC(N)=O)NC(=O)c2ccc(Br)cc2)cc1[N+](=O)[O-] (stereo not drawn)	–	–	–	–	–	–	·	·
O=C(Nc1ccc(S(=O)(=O)NC2=NCCCCC2)cc1)c1ccc(Cl)cc1Cl	–	–	-12	–	–	–	-7.3%	–
CSc1ccc(S(=O)(=O)N2CCC(C(=O)N3CCc4ccccc4C3)CC2)cc1	–	–	-14	–	–	–	59%	–
O=C(CN1c2cccc3cccc(c23)S1(=O)=O)Nc1ccc(S(=O)(=O)N2CCOCC2)cc1	–	–	–	–	–	–	·	·
CN1CCN(c2ccc(NC(=O)c3ccc(Cl)cc3Cl)cc2)CC1	–	–	-6.4	–	–	–	41%	–
N#Cc1cn(Cc2ccccc2)c(=O)[nH]c1=O	–	–	–	–	–	–	·	·
CCN(C(=O)COC(=O)COc1ccccc1Cl)c1c(N)n(Cc2ccccc2)c(=O)[nH]c1=O	·	–	·	·	·	·	·	·
CC(C)CN(C(=O)COC(=O)C(C)N1C(=O)c2ccccc2C1=O)c1c(N)n(Cc2ccccc2)c(=O)[nH]c1=O (stereo not drawn)	–	–	–	–	·	–	·	·
C=CCSc1nnc(NC(=O)c2cccc(S(=O)(=O)N(C)c3ccccc3)c2)s1	–	–	–	–	–	–	·	·
SMILES	CHT PAM	VLA-4 inh	CHT block	AI-2 QS modul	Platelet DG rel	HIF activator	CHT inh conf	HEK293 MPD ctr
Cc1cccn2c(=O)c(C=O)c(N3CCN(c4ccccc4)CC3)nc12	–	–	–	–	–	–	·	·
CCCCNC(=S)NNC(=O)c1c(C)nc2ccccn12	–	–	–	–	–	–	·	·
Cc1c(C#N)c(NC(=O)CCl)n(Cc2cccs2)c1C	–	–	-6.1	–	–	–	–	–
O=C(NCC(=O)N1CCN(C(=O)c2ccccc2)CC1)c1ccc(Cl)cc1Cl	·	–	·	·	·	·	·	·
CCCCCn1c(CN2CCCCC2C)nc2c1c(=O)n(C)c(=O)n2C (stereo not drawn)	–	–	-5.04	–	–	–	44.8%	–
CN(CC(=O)Nc1ccc(Cl)c(C(F)(F)F)c1)C(=O)c1cc(=O)c2ccccc2o1	·	–	·	·	·	·	·	·
CCCCN(CCCC)S(=O)(=O)c1ccc(NC(=O)c2ccc([N+](=O)[O-])cc2Cl)cc1	–	–	-6.23	–	–	–	70.4%	–
COC(=O)C(C)Oc1cc(OC(C)C(=O)OC)c2c(-c3ccccc3)cc(=O)oc2c1 (stereo not drawn)	–	–	–	–	–	–	·	·
Cc1ccc(-c2nn(-c3ccccn3)c(=O)c3ccccc23)cc1C	–	–	–	–	–	–	·	·
COc1ccc(/C(O)=C2/C(=O)C(=O)N(c3ccccn3)C2c2cccc(Cl)c2)cc1 (stereo not drawn)	–	–	-5.3	–	–	–	59%	–
CC(OC(=O)CCN1C(=O)c2cccc([N+](=O)[O-])c2C1=O)C(=O)Nc1cc(Cl)cc(Cl)c1 (stereo not drawn)	–	–	-6.59	–	–	–	60.4%	–
C=CCNc1ncnc2c1ncn2C1OC(CO)C(O)C1O (stereo not drawn)	–	–	-6	–	–	–	41%	–
CCOc1cc(/C=N/NC(=O)C(=O)N/N=C/c2ccc(O)c(OCC)c2)ccc1O	–	–	–	–	–	–	·	·
O=C(O)c1cc(S(=O)(=O)Nc2ccc3cn[nH]c3c2)ccc1Cl	·	–	·	·	·	·	·	·
CC(=O)c1cccc(NC(=O)C2=CN3CCS(=O)(=O)N=C3C=C2)c1	·	–	·	·	·	·	·	·
